AmpC detergent = blocks E. coli AmpC beta-lactamase in detergent assay; P00811; AmpC hydrolysis of nitrocefin, absorbance 480 nm, 0.01% Triton; Potency, µM (top dose mostly 114 µM), without a hit: at the highest dose activity change, negative = inhibition, actives largely listed as inhibitors; 0.041% of 370,000 active; AID 485294;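 also: 0% = no-compound wells and -100% = no-enzyme wells; nearly all actives have a fitted effect of over 25% in size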
Target sequence (P00811 whole entry, looked up): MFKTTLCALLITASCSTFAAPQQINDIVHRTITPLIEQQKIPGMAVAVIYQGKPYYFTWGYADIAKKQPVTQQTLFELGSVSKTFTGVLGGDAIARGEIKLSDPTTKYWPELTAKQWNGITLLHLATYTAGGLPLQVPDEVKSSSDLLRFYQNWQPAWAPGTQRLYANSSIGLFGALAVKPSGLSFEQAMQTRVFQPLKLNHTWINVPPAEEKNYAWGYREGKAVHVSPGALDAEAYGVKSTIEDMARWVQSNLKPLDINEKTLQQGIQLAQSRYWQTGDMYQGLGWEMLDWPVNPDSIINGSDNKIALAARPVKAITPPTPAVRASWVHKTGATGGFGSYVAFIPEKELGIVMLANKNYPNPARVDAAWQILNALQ
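20 mM phosphate pH 7.0 + 0.01% (detergent screen) or 0.0001% Triton X-100; 5.3 nM AmpC reagent; cpd preinc 15 min RT; nitrocefin (800 uM stock) to start; A480 q20 s × 4 min; Activity was normalised to no-enzyme and no-compound control wells.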
HCV inh = inhibitors of hepatitis C virus infection; Huh7.5.1 HCVcc-Cre infection, luciferase reporter, 44 h; Potency, µM (top dose mostly 41.8 µM), for inactives: at the top dose activity change, negative = inhibition, hits mostly inhibitors; 3.4% of 340,000 active; AID 651820
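1,000 cells/well; 4 h culture; + compound; + HCVcc-Cre (~0.5 moi); 44 h; luciferase substrate, RT 15 min; read 15 sec.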
Pf growth 96h = inhibits malaria parasite growth, 96 h | 6.9% of 320,000 active | Potency, µM (top dose mostly 28.7 µM), inactives show at the top dose activity change, negative = inhibition, hits mostly inhibitors | P. falciparum luciferase reporter growth, 96 h
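Infected RBCs, 2% Hct / 0.05% parasitemia final; luciferase-reporter P. falciparum; cpd 96 h, 37 C, 5% CO2; luciferase detection reagent; luminescence.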
AMA1 RON2 block = disrupts binding of P. falciparum AMA1 to RON2; 0.2% of 360,000 active; Potency, µM (series often up to 58.2 µM), for the others: at the highest dose activity change, negative = inhibition, usual class: inhibitors; AID 720542; AlphaScreen AMA1-biotinylated RON2 peptide binding;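 also: 0% = vehicle wells and -100% = peptide control; nearly all actives have a fitted effect of over 45% in size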
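AMA1 (3D7) with his tag at 25 nM final met compounds first, then biotinylated RON2 peptide at 25 nM; detection used donor plus acceptor beads, 10 µg/mL apiece, read by AlphaScreen after 30 min at room temperature.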
AmpC no deterg = blocks E. coli AmpC beta-lactamase in detergent-free assay; P00811; AmpC nitrocefin hydrolysis, absorbance 480 nm, 0.0001% Triton; Potency, µM (top dose mostly 57.1 µM), inactives show at the top dose activity change, negative = inhibition, most hits filed as inhibitors; 0.52% of 330,000 active; AID 485341;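 also: plate controls were no compound for no effect and no enzyme for full effect; nearly all actives have a fitted effect of over 20% in size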
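AmpC (5.3 nM in the dispensed reagent) in 20 mM phosphate pH 7.0 with 0.01% (detergent screen) or 0.0001% Triton X-100 was preincubated with compounds for 15 min at room temperature. Nitrocefin was then added from an 800 uM solution, and hydrolysis was followed at 480 nm.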
Pf growth 48h = P. falciparum growth inhibition at 48 hours (one generation) | 5.9% of 310,000 active | P. falciparum luciferase growth in erythrocytes, 48 h | AID 504832 | Potency, µM (titrated, usually from 28.7 µM), without a hit: at the highest dose activity change, negative = inhibition, most hits filed as inhibitors
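Parasite viability was followed by luminescence of a genomically integrated firefly luciferase. Cultures held 0.1% parasitemia at 2% hematocrit (final), incubated under 5% CO2 at 37 C.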
An asterisk follows results filed as active; ? = inconclusive; . = no result given; [ ] = remark or other dose. In the library only some 11% were active in any assay of this set; here they are far more common. Calls follow the shape of the dose curve; as a rule, active = well fitted curve in the direction sought with a large enough effect; inconclusive = small, poorly fitted or top-dose-only effect, or another doubt; inactive = no such curve, though single readings can be large; an effect the other way counts as inactive or inconclusive. Unless noted, % is scaled to controls: 0 for no effect and ±100 for the full control effect; potency is read from the fitted curve at half-maximal effect.

SMILES	AmpC detergent	HCV inh	Pf growth 96h	AMA1 RON2 block	AmpC no deterg	Pf growth 48h
COC(=O)c1c(-c2cccs2)csc1NC(=O)COc1ccc(C(C)(C)C)cc1	0.0%	.	.	.	.	.
COc1ccc(NC(=O)c2cccnc2Cl)c(S(=O)(=O)N2CCOCC2)c1	1.2%	8.5%	.	-4.4%	-41.1%	20.6%
CCOc1ccc(Cn2ccnc2)cc1[N+](=O)[O-]	0.8%	3.2%	-6.1%	2.9%	-14.9%	5.6%
CCc1ccc(OCC(=O)N(Cc2cccs2)c2ccc(Cl)cc2)cc1	-10.7%	.	.	.	.	.
O=C(COC(=O)c1ccc(O)cc1)Nc1cc(S(=O)(=O)N2CCCCCC2)ccc1Cl	.	.	.	0.0%	.	.
CCN(CC)c1ccc(C(=O)N2CCC(c3ccncc3)CC2)cc1	1.4%	.	.	.	.	.
CN1CCN(c2ccc([N+](=O)[O-])cc2C(=O)N2CCCCC2)CC1	-7.4%	-7.0%	11.7µM*	0.5%	-11.0%	-0.3%
Cc1cc(C)c(OCC(=O)Nc2ccccc2N2CCOCC2)c(C)c1	?	?	-5.7%	14.9%	44.4%	11.7µM*
O=C(CN1CCCCC1)Nc1nc(-c2ccc(Cl)cc2)cs1	-24.1%	10µM*	1.4%	-4.2%	-14.2%	-7.4%
COc1ccccc1NC(=O)Cn1c(SCC(=O)NCc2ccccc2)nc2ccccc21	-2.0%	.	.	.	.	.
Cc1ncsc1CCC(=O)N1CCCC(Nc2ccc(F)c(F)c2)C1 (centres undefined)	3.2%	15.0%	11.7µM*	-11.6%	20.4%	-0.2%
Cc1cc(C)n2nc(-c3ccsc3-n3c(C)ccc3C)cc2n1	-4.3%	?	?	-11.9%	71.7%	13.1µM*
COc1ccc(Nc2cc(C(=O)NCc3ccccn3)c3ccccc3n2)c(OC)c1	?	.	13.1µM*	.	46.0%	33.3%
CCN(CC)Cc1cc(NC2=NS(=O)(=O)c3ccccc32)ccc1OC(=O)c1ccccc1	-11.2%	0.3%	9.28µM*	4.7%	-28.8%	?
COc1cc(/C=N/Nc2ccccc2)ccc1O	2.8%	-11.2%	10.4µM*	3.1%	-26.4%	?
C=CCOc1cccc(C2C(C(=O)c3ccc(C)o3)=C(O)C(=O)N2CCN(C)C)c1 (centres undefined)	?	2.0%	3.7µM*	17.2%	-5.1%	-13.5%
COc1ccc(CNC(=O)CCNC(=O)c2ccc(C(C)(C)C)cc2)cc1OC	-18.5%	2.0%	?	-5.0%	0.9%	-11.1%
O=C(c1cnccn1)N1CCN(S(=O)(=O)c2ccc3ccccc3c2)CC1	-9.8%	10.4%	.	0.0%	11.3%	-17.3%
CCCc1nc(SC)ncc1C(=O)N1CCN(c2ccc(Cl)cc2)CC1	-1.3%	.	.	.	.	.
O=C(NCc1ccc(Cl)cc1)c1cc2c(s1)-c1ccccc1SC2	-3.0%	.	.	.	.	.
COc1ccc(C(=O)Nc2ccccc2N2CCOCC2)cc1S(=O)(=O)N1CCOCC1	0.0%	2.0%	1.85µM*	0.5%	108.4%	5.86µM*
Cc1ccc(NC2=C/C(=N/S(=O)(=O)c3cccs3)c3ccccc3C2=O)cc1	-5.3%	?	3.9%	-14.9%	-30.0%	?
CCOc1ccc(CNC(=O)C2CCCN(S(=O)(=O)c3ccc4c(ccn4C)c3)C2)cc1 (centres undefined)	14.3%	.	.	.	.	.
